An excerpt weighted towards active compounds, which were near 27% of everything screened.
CYP2C9 activ: activators of human CYP2C9 | P11712 | recombinant CYP2C9, luciferin-H conversion, luminescence; hits give high values; factor 1 = untreated enzyme, 0 = blocked | activation factor at 5 µM | 1.4% of 96,000 active;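 active = activation factor of 2 or more for CYP2C9 at a 5 µM dose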;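 also: 0 = sulfaphenazole-blocked wells and 1 = vehicle-only wells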
CYP2C9 inh: inhibitors of human CYP2C9 | inhibition, % at 5 µM | 20% of 96,000 active | CYP2C9 Supersomes, luciferin-H conversion, luminescence | P11712;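 active = blocking of liver enzyme CYP2C9 beyond about 50% at 5 µM, limit read from the data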
Cav3 T inh: human Cav3.2 channel inhibition, primary screen. Cav3.2-expressing cells, Fluo-4 calcium fluorescence FDSS; hits give low values. B-score at 10 µM. 4% of 100,000 active. O95180. AID 449739;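 active = single-dose well whose peak fluorescence ratio is a statistical outlier from its plate by either plate-standardised score or position-corrected B-score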
CYP2C19 inhib: blocks human cytochrome P450 2C19. inhibition, % at 5 µM. AID 778. 21% of 96,000 active. CYP2C19 Supersomes, luciferin-H EGE luminescence, 30 min;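 active = CYP2C19 inhibition above a set limit at 5 µM in the primary screen, cut at about 50% in these data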;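 also: plate controls were negative control wells for no effect and 2.5 mM tranylcypromine positive control for full effect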
Target sequence (P33261 whole entry, looked up): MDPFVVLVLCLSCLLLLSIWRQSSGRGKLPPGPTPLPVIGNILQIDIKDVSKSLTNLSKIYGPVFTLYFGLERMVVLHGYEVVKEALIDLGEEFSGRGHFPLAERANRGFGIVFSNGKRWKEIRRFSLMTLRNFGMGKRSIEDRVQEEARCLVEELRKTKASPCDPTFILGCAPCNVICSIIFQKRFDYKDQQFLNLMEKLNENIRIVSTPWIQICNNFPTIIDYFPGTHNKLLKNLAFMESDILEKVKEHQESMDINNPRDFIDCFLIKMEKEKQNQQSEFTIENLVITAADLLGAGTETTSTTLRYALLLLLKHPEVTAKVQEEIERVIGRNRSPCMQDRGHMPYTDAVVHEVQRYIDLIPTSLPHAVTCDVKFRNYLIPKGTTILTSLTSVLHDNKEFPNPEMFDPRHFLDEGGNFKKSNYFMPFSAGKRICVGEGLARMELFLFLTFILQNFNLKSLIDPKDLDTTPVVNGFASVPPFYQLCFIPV
CYP2C19 activ: activators of human cytochrome P450 2C19. P33261. recombinant CYP2C19, luciferin-H EGE luminescence; hits give high values; 0 = fully inhibited enzyme, 1 = untreated enzyme. activation factor at 5 µM. 96,000 tested, under 10 active. AID 1025;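 active = activation factor of at least 2 at 5 µM in the primary screen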;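 also: 0 = wells with 2.5 mM tranylcypromine and 1 = vehicle-only wells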
* = called active by the depositor; x = no result given.

SMILES | CYP2C9 activ | CYP2C9 inh | Cav3 T inh | CYP2C19 inhib | CYP2C19 activ
O=C1CN(C(=O)CN2CCOCC2)C(c2ccccc2)c2cc(Br)ccc2N1 (stereo not drawn) | 0.3 | 68.0* | 2.95 | 64.8* | 0.4
O=c1[nH]c2cnccc2n1-c1ccccc1 | 1.1 | -8.0 | -0.344 | -19.1 | 1.2
CCCCCOC(=O)CC(C(=O)OCCCCC)N1CCCCC1 (stereo not drawn) | x | x | 0.00639 | x | x
CCn1c(=O)c2c(nc(SCc3ccccn3)n2C)n(C)c1=O | 1.2 | -19.4 | 0.43 | -4.1 | 1
COc1ccc(C2C(C(=O)NC(C)C)c3ccccc3C(=O)N2C)cc1OC (stereo not drawn) | 1.1 | -9.0 | x | -16.2 | 1.2
O=C(CCCc1ccccc1)N1CCc2ccccc21 | 0.4 | 59.1* | -1.79 | 77.5* | 0.2
CCCNCC(O)COc1ccccc1C(=O)CCc1ccccc1 (stereo not drawn) | x | x | -0.617 | x | x
CCCC(C)C(=O)Nc1nc(C)c(-c2csc(Nc3ccccc3OC)n2)s1 (stereo not drawn) | 0.3 | 73.5* | -0.596 | 22.9 | 0.8
CC(NC(=O)c1ccc(CS(=O)(=O)Cc2ccccc2F)o1)c1ccc2c(c1)OCCO2 (stereo not drawn) | x | x | 0.00186 | x | x
COc1cccc(C(=O)NCC2CCCO2)c1 (stereo not drawn) | 0.9 | 12.7 | x | -1.7 | 1
CC(C)c1ccc(C2CC(=O)N3CN(C)CSC3=C2C#N)cc1 (stereo not drawn) | 0.8 | 21.9 | 0.623 | 0.5 | 1
O=C(NCc1ccc(Cl)cc1)C1C2C=CC3(CN(Cc4cccnc4)C(=O)C13)O2 (stereo not drawn) | 0.5 | 53.2* | 0.2 | 29.5 | 0.7
COc1cccc(C(=O)N(Cc2ccc3c(c2)OCO3)Cc2nc3ccccc3c(=O)[nH]2)c1 | 0.2 | 81.4* | -0.0558 | 74.3* | 0.3
CCOC(=O)CSc1nc2cc3c(cc2cc1CC)OCCO3 | x | x | -4.59* | x | x
C=CCN1C(=O)C2(/C(=C(\O)c3ccc4c(c3)OCCO4)C(=O)C(=O)N2CCCOC)c2ccccc21 (stereo not drawn) | 1.3 | -25.4 | 1.79 | -14.8 | 1.1
CCOCCCNC(=O)CS(=O)(=O)Cc1nc(-c2cccc(OC)c2)oc1C | 0.9 | 10.5 | 0.44 | -0.9 | 1
O=C(c1ccc(Cl)cc1)N(Cc1cccs1)C1CCS(=O)(=O)C1 (stereo not drawn) | 1 | 4.7 | -0.281 | 16.6 | 0.8
O=C(Nc1cccnc1)C1CCCN1S(=O)(=O)c1ccc(Cl)c(Cl)c1 (stereo not drawn) | 0.3 | 69.2* | -0.602 | 15.4 | 0.8
COc1ccc(OC)c(S(=O)(=O)N2CCCCCC2)c1 | 1.1 | -11.6 | 0.193 | 33.6 | 0.7
CCC1(C)Cc2ccccc2-c2nc3n(c(=O)c21)CCCCC3 (stereo not drawn) | 0.5 | 49.4 | -2.98 | 31.9 | 0.7
CC(=O)OC1CCC(OC(C)=O)c2c1n([O-])c(C)c(C)[n+]2=O (stereo not drawn) | 1 | -2.1 | 1.64 | 8.4 | 0.9
c1coc(CN(Cc2ccco2)c2ncnc3c2oc2ccccc23)c1 | x | x | -3.74 | x | x
COc1cc(OC)c2ccc(=O)oc2c1C(CCN1CCN(c2ccccc2)CC1)c1ccc(N(C)C)cc1 (stereo not drawn) | x | x | -1.58 | x | x
CCCc1nnc(SCc2ccc(C(=O)OC)o2)n1N | 1.1 | -12.3 | 0.278 | 23.0 | 0.8
Cc1cc(NS(=O)(=O)c2ccccc2)n(-c2ccccc2)n1 | 0.1 | 86.3* | -0.386 | 3.7 | 1
SMILES | CYP2C9 activ | CYP2C9 inh | Cav3 T inh | CYP2C19 inhib | CYP2C19 activ
COc1cc(NC(=O)C2CCN(S(=O)(=O)c3cccnc3)CC2)cc(OC)c1OC | 0.9 | 7.9 | -0.734 | -5.7 | 1.1
COc1cccc2c(=O)c(C/C=C(/C)Cl)c(C)[nH]c12 | 0.6 | 35.6 | 1.14 | 83.7* | 0.2
Cc1cc(C)c(C#N)c(SCS(=O)Cc2ccc(Cl)cc2)n1 (stereo not drawn) | 0.4 | 58.9* | -2.14 | 94.9* | 0.1
COC(=O)c1sc2ccccc2c1NC(=O)c1cccs1 | 0.4 | 60.3* | -0.872 | 34.8 | 0.7
CC(C)NC(=O)c1ccc(C2SCC(=O)N2Cc2ccccc2)cc1 (stereo not drawn) | x | x | 0.795 | x | x
O=C(CN1C(=O)CCSc2ccccc21)Nc1ccccc1 | 0.3 | 70.3* | 0.0959 | 91.5* | 0.1
CN(C(=S)NC(=O)CCCOc1ccc(Cl)cc1Cl)c1ccccc1 | 0.6 | 42.8 | -3.66* | 40.0 | 0.6
CCn1c(SCC(=O)Nc2ccccc2C(=O)OC)nnc1-c1ccc(N)cc1 | 0.8 | 16.4 | 0.863 | 98.0* | 0
O=C(Nc1cc(C(F)(F)F)ccc1-n1cncn1)c1ccc(Cl)cc1 | 0.8 | 21.8 | -0.0357 | 73.5* | 0.3
CCCCOc1ccccc1NC(=O)C=C(C)C | 1 | 3.6 | -0.925 | 6.1 | 0.9
Cc1ccc(S(=O)(=O)N(C)Cc2cc3ccccc3[nH]c2=O)cc1 | 1 | -3.7 | -0.0207 | 21.7 | 0.8
CN(C)c1cccc(C(=O)OCC(=O)NCC2CCCO2)c1 (stereo not drawn) | 2.6* | -160.8 | x | 66.6* | 0.3
COc1ccccc1N1CCN(C(=O)c2ccncc2)CC1 | 0.1 | 86.3* | 1.09 | 100.4* | 0
CC(C)(CS(=O)(=O)[O-])NC(=O)CC[N+](C)(C)CCO | 1.1 | -7.9 | 0.609 | -12.9 | 1.1
CCS(=O)(=O)N1CCC(C(=O)NCc2cc(OC)ccc2OC)CC1 | 1.8 | -77.5 | 0.457 | 12.9 | 0.9
Cc1cc(NC(=O)c2cc(-c3ccccc3)on2)n(-c2ccccc2)n1 | 1.1 | -11.9 | 0.519 | -22.0 | 1.2
CCn1c(SCC(=O)Nc2oc(-c3ccccc3)c(-c3ccccc3)c2C#N)nnc1-c1ccncc1 | 0.2 | 78.2* | -1.99 | 57.7* | 0.4
CSc1nc2ccc(S(=O)(=O)N3CCCC3)cc2s1 | 0.5 | 52.8* | -0.931 | 99.4* | 0
COC(C/C=C\[C@H](O)[C@H](C)OCc1ccccc1)OC | x | x | 0.556 | x | x
CCCn1c2c(c(O)c(C(=O)Nc3ccc(OC)cc3)c1=O)CCCC2 | 0.2 | 79.2* | -0.98 | 6.5 | 0.9
O=S(=O)(Nc1nccs1)c1ccc(Cl)cc1 | 0.5 | 50.2* | -3.44* | 21.0 | 0.8
Cc1ccnc(N2CCC(C(=O)Nc3ccc4c(c3)CCC4)CC2)n1 | 0.9 | 9.2 | -3.6 | 26.8 | 0.7
COCCCNc1cc(C)nc2ccccc12 | 0.9 | 5.3 | 0.786 | 1.6 | 1
COc1ccc(N2CCN(C(=O)COc3ccc(Cl)cc3Cl)CC2)cc1 | 0.9 | 9.7 | x | 6.4 | 0.9
Cc1ccccc1CS(=O)(=O)c1cnc2ccccc2n1 | 2.3* | -129.2 | 0.375 | 93.2* | 0.1
Cc1ccccc1Nc1nc(N)nc(COC(=O)C(NC(=O)c2ccco2)C(C)C)n1 (stereo not drawn) | 0.4 | 58.9* | 0.292 | 30.9 | 0.7
O=C(Nc1ccccc1C(=O)OCc1nnc(-c2ccccc2)o1)c1ccco1 | 0 | 95.3* | -2.5 | 75.7* | 0.2
COc1ccc(-c2cn(-c3ccc(C)cc3)c(=O)n2CC(=O)Nc2cccc(F)c2)cc1 | 0.6 | 42.6 | -5.03* | 17.0 | 0.8

Screening data deposited in PubChem by several laboratories.
